The term AC50 denotes the concentration at which the activity in the assay is half-maximal.

We go through 40 molecules from PubChem BioAssay (EPA / NIEHS).

Each structure is given as a SMILES string. Active and inactive are the calls of the source. Rule for the calls: active = hit-call score of the fitted dose curve at least 0.9, where 1 is the maximum; inactive = score below 0.9.

Read-out in this experiment: growth arrest and DNA damage 45 (GADD45B), GADD45B (gene 4616)
As to the kind of experiment: LTEA_HepaRG_GADD45B: Life Technologies and Expression Analysis (LTEA) Assay for growth arrest and DNA damage 45 (GADD45B) using HepaRG (AID 2283461). As to conditions: mRNA level, 48 h; actives raise or lower the signal. As for the experimental part:
LTEA_HepaRG is a cell based, multiplexed-readout assay that uses HepaRG, a human liver cell line, with measurements taken at 48 hours after chemical dosing on a 96-well plate.LTEA_HepaRG_GADD45B is one of 102 assay component(s) measured in the LTEA HepaRG cell culture assay. It is a marker of Cell proliferation, survival, death.Data from the assay component LTEA_HepaRG_GADD45B was analyzed into 1 endpoint. This assay endpoint, LTEA_HepaRG_GADD45B, was analyzed with bidirectional fitting relative to DMSO as the negative control and baseline of activity. Using a type of inducible reporter, measures of mRNA induction for gain or loss-of-signal activity can be used to understand regulation of transcription factor activity. To generalize the intended target to other relatable targets, this assay endpoint is annotated to the mutagenicity response intended target family, where the subfamily is Cell proliferation, survival, death.
A total of 1060 chemcials from the ToxCast library were tested in eight-point concentration-response experiments. Cell culture and cytotoxicity assays were conducted at Thermo Fisher Scientific's Custom Services facility (Madison, WI). A single lot of human HepaRG cells (Thermo Fisher Scientific, Frederick, MD) was used for the cell culture experiments. 96-well format collagen type I coated plates of human HepaRG cells were prepared using established methods. Briefly, cryopreserved HepaRG cells were thawed, plated at a density of approximately 100,000 cells/well in HepaRG Thaw, Plate, and General Purpose media (HPRG770, Thermo Fisher Scientific), and incubated for 48 hours. 0.5% DMSO was selected as vehicle control to balance the requisite need of DMSO in HepaRG cultures to maintain differentiation (for example, baseline metabolism, proportions of hepatocytes vs. cholangiocytes), while enabling further hepatic receptor pathway activation (for example, PXR and CAR) in response to chemical exposure. 48 hours after plating, the culture medium was replaced with HepaRG Serum-Free Incudtion Media. Cells were exposed to each test chemical in duplicate and maintained in CO2 incubators for another 48 hours. Chemical plates were thawed to room temperature and 200x concentrations of treatment groups were prepared. 8-point conentration-reponse curves were made with the highest exposure at 100 uM, followed by half-log dilutions, all in 0.5% DMSO. Each test plate contained variouse controls, induction positive controls (1mM phenobarbital), cytotoxicity positive controls ([…] aflatoxin B1), vehicle controls (0.5% DMSO), and total lysis controls (0.5% DMSO). Cell morphology images were taken using an Essen IncuCyte FLR automated microscope, with six 96-well plates imaged in about 24 minutes. Images were captured and exported and JPEG files. Spent culture media was transfered to black-well plates for the LDH assay, and remaining media was sorted at -80 C for later use. Cells were treated with RLT buffer and frozen until shipped for gene expression analysis. Total RNA was isolated from the cell suspension in 75 uL of Buffer RLT (Qiagen, Germantown, MD 20874) by Quintiles/Expression Analysis (Durham, NC) using a custom isolation procedure. Total RNA from each plate well was transferred to a preamplification plate. Fluidigm's 96.96 Dynamic ArrayTM (Fluidigm, Amsterdam, the Netherlands) technology was used for gene expression analyses by quantitative reverse transcription polymerase chain reaction (qRT-PCR, performed by Quintiles/Expression Analysis, Durham, NC)89. Standard TaqManTM Assays (Applied Biosystems/ThermoFisher Scientific, Foster City, CA) were used to assess the expression of 93 genes selected based on their selectivity and sensitivity to important hepatic receptors known to be modulated by environmental chemicals; importance in human hepatocyte functionality; and hepatotoxicity. […]
With `CCCOc1ccc(S(=O)(=O)N2CCN(CC)CC2)cc1-c1nc2c(CC)n(Cc3ccccn3)nc2c(=O)[nH]1`, the outcome was inactive. As for `OC(Cn1cncn1)(Cn1cncn1)c1ccc(F)cc1F`, the molecule was called inactive. Still for that read-out and setting: next, `OCc1ccccc1`: “inactive”; `CC(C)CC(C)O` (stereo not given): “inactive”; `CC(=O)c1ccccc1`: “inactive”. As for `O=c1[nH]cnc2c1ncn2[C@H]1CC[C@@H](CO)O1`, the outcome was inactive.

In the case of `Cc1ncc([C@@H](CCCCCCc2ccc3c(n2)NCCC3)CC(=O)O)cn1`, the molecule was classed as inactive. Still for that read-out and setting: the result for `O=C(O)[C@H](O)[C@@H](O)C(=O)O` reads “inactive”. The same measure, in the same setting: next, `O=C(O)c1cccc(C(=O)O)c1`: “inactive”; `CCCC(CCC)C(=O)O`: “inactive”; `COc1cc(C(C)C)c2c(c1)S(=O)(=O)N(COc1cc(=O)n3cccc(OCCN4CCCCC4)c3n1)C2=O`: “inactive”. Turning to `CCCc1ccccc1`, the molecule was called inactive. For the molecule `C[C@]12C=CC(=O)C=C1CC[C@H]1[C@@H]3C[C@@H](O)[C@](O)(C(=O)CO)[C@@]3(C)C[C@H](O)[C@@]12F`, the molecule was called inactive. In the case of `c1ccc2c(c1)-c1cccc3c1c-2cc1ccccc13`, the half-maximal activity concentration (AC50) was 11.3 µM (active). With `CCCCCCCCCCCCCCCCOS(=O)(=O)O`, the call was inactive. The same measure, in the same setting: next, `c1ccc2cc3ccccc3cc2c1`: “inactive”; `CCOc1ccc2[nH]cc(C(=O)NCc3ccccc3)c(=O)c2n1`: “inactive”; `OC[C@H]1O[C@@](CO)(O[C@H]2O[C@H](CO)[C@@H](O)[C@H](O)[C@H]2O)[C@@H](O)[C@@H]1O`: “inactive”. Regarding `CC[C@H](C)C(=O)O[C@H]1C[C@H](O)C=C2C=C[C@H](C)[C@H](CC[C@@H](O)C[C@@H](O)CC(=O)O)[C@H]21`, the outcome was inactive. The same measure, in the same setting: next, `CCc1ccc(O)c(C(C)(C)C)c1`: “inactive”; `Nc1ccn([C@@H]2O[C@H](CO)[C@@H](O)[C@@H]2O)c(=O)n1`: “inactive”. On the same count and under the same terms, next, `CCCCCOC(C)=O`: “inactive”; `OC[C@H]1O[C@@H]2O[C@H]3[C@H](O)[C@@H](O)[C@@H](O[C@H]4[C@H](O)[C@@H](O)[C@@H](O[C@H]5[C@H](O)[C@@H](O)[C@@H](O[C@H]6[C@H](O)[C@@H](O)[C@@H](O[C@H]7[C@H](O)[C@@H](O)[C@@H](O[C@H]1[C@H](O)[C@H]2O)O[C@@H]7CO)O[C@@H]6CO)O[C@@H]5CO)O[C@@H]4CO)O[C@@H]3CO`: “inactive”; `CCCCOC(=O)c1ccccc1`: “inactive”.

On to `CCn1nc(C)c2c1C(=O)NCC(c1ccc(O)cc1)=N2`, for which the molecule was called inactive. The same measure, in the same setting: next, `NC(=O)N(O)[C@@H]1COc2cc(OCc3ccccc3)ccc21`: “inactive”; `CCc1cccc(CC)c1N`: “inactive”.

`CCCCCCCC1CCC(=O)O1` (stereo not given): the call was inactive. On the same count and under the same terms, the result for `CCOC(N)=O` reads “inactive”; that for `Cc1nc(-c2ccccn2)ncc1C(=O)Nn1cc(C)c2cc(F)ccc21`, “inactive”. Same read-out and setting: the result for `O=C(O)c1ccc2c(c1)nc(C(=O)NC1CCN(C3CC3)CC1)n2Cc1cc(-c2ccc(Cl)s2)on1` reads “inactive”; that for `C[C@@H](Oc1ccc(CNC(=O)c2cccnc2Oc2ccc3c(c2)OCO3)c(F)c1)C(=O)O`, “inactive”.

In the case of `NC(N)=O`, the molecule was called inactive. On to `c1ccc2ncccc2c1`, for which the outcome was inactive. Regarding `Cc1nccn1-c1ccc(Sc2cccc(C3(C(N)=O)CCOCC3)c2)cc1`, the AC50 was 27.3 µM (active). Turning to `COc1cc2c(c(OC)c1OC)-c1ccc(OC)c(=O)cc1[C@@H](NC(C)=O)CC2`, the outcome was inactive. Same read-out and setting: next, `CCCCCCCCN(C)C`: “inactive”; `CCN(CC)C(=S)SSC(=S)N(CC)CC`: “inactive”; `OCCOCCOCCO`: “inactive”.

For the molecule `OCCNCCO`, the molecule was classed as inactive.
